Compound activity: PubChem BioAssay, National Center for Advancing Translational Sciences (NCATS)
HCV inhibitor: inhibitors of hepatitis C virus infection; Huh7.5.1 HCVcc-Cre infection, luciferase reporter, 44 h; AID 651820; hit rate 3.4% among 340,000; Potency, µM (titrated, usually from 41.8 µM), for inactives: at the top dose activity change, negative = inhibition, most hits filed as inhibitors; also: potency is read from the fitted curve at half-maximal effect; % is scaled to controls: 0 for no effect and ±100 for the full control effect
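Antiviral activity was scored by luciferase reporter output from cells infected with HCVcc-Cre (~0.5 moi) in presence of compound, 44 h infection period, cells seeded 1,000/well 4 h prior.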
Pf growth 48h: inhibits P. falciparum growth in the first generation, 48 h; P. falciparum luciferase growth in erythrocytes, 48 h; Potency, µM (top dose mostly 28.7 µM), for inactives: top-dose activity change, negative = inhibition, usual class: inhibitors; hit rate 5.9% among 310,000; also: potency is read from the fitted curve at half-maximal effect; % is scaled to controls: 0 for no effect and ±100 for the full control effect
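In quantitative HTS format, infected erythrocytes bearing luciferase-reporter parasites were treated for a single generation at 37 C. Luminescence after adding detection reagent served as the growth measure.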
Pf growth 96h: inhibits malaria parasite growth, 96 h; Potency, µM (series often up to 28.7 µM), for inactives: at the top dose activity change, negative = inhibition, actives largely listed as inhibitors; hit rate 6.9% among 320,000; P. falciparum luciferase reporter growth, 96 h; AID 504834; also: potency is read from the fitted curve at half-maximal effect; % is scaled to controls: 0 for no effect and ±100 for the full control effect
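Readout is luminescence from an integrated firefly luciferase in P. falciparum. Red cells, 2% hematocrit and 0.05% parasitemia final, were cultured with compound through two parasite generations (96 hours) at 37 C, 5% CO2.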
Shiga toxin inh: inhibitors of Shiga toxin in Vero cells; Vero cells, Shiga toxin protein synthesis inhibition reporter; inhibition, % at 38.7 µM; hit rate 9.2% among 290,000; AID 2315; in the data active = inhibition mostly above about 28%, no sharp cut-off; inactive = mostly below about 43%; also: 0% is about no effect
AMA1 RON2 block: AMA1-RON2 (P. falciparum) interaction inhibition | AlphaScreen AMA1-biotinylated RON2 peptide binding | Potency, µM (top dose mostly 58.2 µM), inactives show at the highest dose activity change, negative = inhibition, most hits filed as inhibitors | hit rate 0.2% among 360,000 | AID 720542;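 also: potency is read from the fitted curve at half-maximal effect; 0% = vehicle wells and -100% = peptide control; nearly all actives have a fitted effect of over 45% in size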
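AMA1 (3D7) with his tag at 25 nM final met compounds first, then biotinylated RON2 peptide at 25 nM; detection used donor plus acceptor beads, 10 µg/mL apiece, read by AlphaScreen after 30 min at room temperature.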
Cycloheximide cs: counter-screen for Shiga toxin inhibitors: cycloheximide protein synthesis inhibition; hit rate 12% among 300,000; max response, %; AID 2314; cell reporter, cycloheximide protein synthesis inhibition counterscreen; in the data active = max response mostly above about 13%, no sharp cut-off; inactive = mostly below about 14%; also: read at 38.3 µM for the half of the compounds with a filed dose; 0% is about no effect
* hit, by the source's call; ? = inconclusive; · = no result given; ! = repeats disagree; [ ] = another dose, or the depositor's remark. Compounds with a hit are over-represented: about 21% of the library has one in this group of screens. Unless noted, calls follow the shape of the dose curve; as a rule, active = well fitted curve in the direction sought with a large enough effect; inconclusive = small, poorly fitted or top-dose-only effect, or another doubt; inactive = no such curve, though single readings can be large; an effect the other way counts as inactive or inconclusive.

SMILES	HCV inhibitor	Pf growth 48h	Pf growth 96h	Shiga toxin inh	AMA1 RON2 block	Cycloheximide cs
CCN(CC)S(=O)(=O)c1cccc(NC(=O)CCNC(=O)c2ccc([N+](=O)[O-])cc2)c1	?	?	-6%	48*	-3%	14*
CCCCCCCSc1nc(N)cc(=O)[nH]1	18%	·	7%	-13	4%	-5
Cc1ccc(S(=O)(=O)c2nnn3c2nc(N2CCOCC2)c2ccccc23)cc1C	10µM*	?	?	13	-3%	-1
COCC1CCCN(C(=O)c2cc(COc3ccc4ncccc4c3)on2)C1 (centres undefined)	1µM*	-19%	?	-3	16%	5
O=C1NC[C@@H](CCCCN2C[C@H](Cc3ccc(O)cc3)N(CCc3ccc(O)cc3)C(=O)C2=O)N(CCc2ccccc2)C1=O	·	·	·	·	8%	·
Cc1ccc(NC(=O)CCNS(=O)(=O)c2cccc3nsnc23)cc1F	-5%	15%	22%	3	-8%	0
CC(C)(C)c1ccc(C(=O)N2CCCN(C(=O)c3ccc(C(C)(C)C)cc3)CC2)cc1	-10%	31%	158%	-3	17%[2.32 µM]	-2
O=C(c1csc2ccccc12)N1CCN(c2ccc(Cl)c(Cl)c2)CC1	-26%	-14%	?	-9	-16%	-5
Cc1c(N2C(=O)CSC2c2ccco2)c(=O)n(-c2ccccc2)n1C (centres undefined)	12%	21%	26%	-6	-9%	7
CCOC(=O)N1CCc2c(sc3c2c(=O)n(Cc2ccccc2)c(=O)n3Cc2cccc(C)c2)C1	-6%	?	-27%	-13	-17%	-2
COc1cc(O)c(C(CCN2CCCCC2)c2ccc3c(c2)OCO3)c(OC)c1 (centres undefined)	-23%	0.93µM*	0.47µM*	7	-8%	-1
CN=C1c2cc3cc(OC)ccc3n2CCN1Cc1ccccc1	-29%	·	?	-6	2%	-1
COC(=O)c1c(NC(=O)CS(=O)(=O)c2ccc(C)cc2)sc2c1CCCCC2	·	·	·	16	·	-2
CC(C)(Sc1cc(C(C)(C)C)c(O)c(C(C)(C)C)c1)Sc1cc(C(C)(C)C)c(O)c(C(C)(C)C)c1	-11%[8.37 µM]	7.2µM*	1µM*	-7	6%	-3
CCOC(=O)/C(=N/Nc1ccc(C)cc1)S(=O)(=O)c1ccc(Cl)cc1	-8%	7%	·	29	-6%	23*
COc1ccc(-c2nc3ccc(Cl)cn3c2CC(C)(C)C)cc1OC	·	·	·	·	-8%	·
Cc1ccc(S(=O)(=O)Nc2c(C)n(C)n(-c3ccccc3)c2=O)cc1C(=O)OC(C)C(=O)N(C)c1ccccc1 (centres undefined)	18%	-22%	15µM*	-3	-6%	-3
COc1cc(/C=N/NC(=O)CCC(=O)Nc2ccc(C)cc2)ccc1O	7%	31%	0%	-11	0%	3
CCCCOc1ccc(CC(=O)NO)cc1	?	0.41µM*	0.23µM*	0	28%	-1
CC(=O)N(c1nnc(-c2cccc(C)c2)s1)C1CCCC1	-4%	126%	8%	·	0%	40*
O=C(NCc1ccccc1Cl)C(=O)NCC1OCCCN1S(=O)(=O)c1cccs1 (centres undefined)	1%	-22%	2%	1	2%	3
Cc1cc(C)n(-c2ccc(C(=O)Nc3cccc([N+](=O)[O-])c3)cc2)n1	11µM*	-17%	-26%	26	-3%	11
CCCc1cc(C(=O)Nc2cccc([N+](=O)[O-])c2)cs1	?	65%	33%	104*	0%	65*
O=C(O)c1ccc(/C=N/NC(=O)c2ccc3c(c2)OCCO3)cc1	14%	-30%	?	22	0%	21*
CC1CCC(C(C)C)C(OC(=O)Cn2c(-c3ccc(F)cc3)[n+](C)c3ccccc32)C1 (centres undefined)	10µM*	0.83µM*	?	-7	-11%	-1
SMILES	HCV inhibitor	Pf growth 48h	Pf growth 96h	Shiga toxin inh	AMA1 RON2 block	Cycloheximide cs
CN1CCc2c(C#N)c(N3CCOCC3)nc(NCC3CCCO3)c2C1 (centres undefined)	-14%	?	?	8	-4%	1
Cn1cnc(S(=O)(=O)Nc2ccccc2C(=O)NCC2CC2)c1	14%	4.7µM*	39%	-6	-14%	-1
Cc1cccnc1C(NC(=O)C1CCN(CCCOc2ccc(F)cc2)CC1)c1ccccc1 (centres undefined)	·	·	·	·	-3%	·
COc1ccc(C(C(=O)NC(C)(C)C)n2c(=O)c(-c3ccccc3)nc3ccccc32)cc1 (centres undefined)	·	·	·	·	-8%	·
O=C(/C=C/c1ccc(-c2ccc(F)cc2)o1)N1CCCC1	-14%	343%	53%	64*	7%	39*
COc1cc(-c2nnc(-c3cc(-c4ccccc4)nc4ccccc34)o2)cc(OC)c1OC	?	·	·	·	4%	·
COc1ccccc1CC(=O)Nc1cc(S(=O)(=O)N2CCOCC2)ccc1N1CCOCC1	1%	?	?	·	-8%	·
CC1=C(Nc2ccc(C(=O)O)cc2)C(=O)c2ccccc2C1=O	?	52%	26%	16	-12%	13
Cc1cc(C(=O)N/N=C/c2c3ccccc3cc3ccccc23)n[nH]1	?	-16%	19%	21	11%	10
CCc1ccccc1NC(=O)c1ccccc1Sc1ccc([N+](=O)[O-])cc1Cl	?	12µM*	-17%	-9	1%	-3
COc1ccc(NS(=O)(=O)c2cccc(C(=O)O)c2)cc1S(=O)(=O)N1CCOCC1	-13%	·	·	·	-9%[11.6 µM]	·
COc1ccc(C(=O)OCCN2CCN(C3=NS(=O)(=O)c4ccccc43)CC2)cc1OC	2%	-17%	8.3µM*	-3	12%	4
CC1=CC(=O)C(C(C)C)=C/C1=N/OS(=O)(=O)c1ccccc1	6.3µM*	0.47µM*	?	42	?	3
O=C(COC(=O)/C=C/c1cccc(F)c1)Nc1cccc(S(=O)(=O)NC2=NCCCCC2)c1	15%	·	·	·	0%	·
COc1cc(O)c(C(CCN2CCCC(C)C2)c2cc(OC)c(OC)c(OC)c2)c(OC)c1 (centres undefined)	-25%	1.3µM*	0.52µM*	-9	50%	-7
Cc1ccc2cc(CCNC(=O)c3ccc(S(=O)(=O)N4CCOCC4)cc3)c(=O)[nH]c2c1	·	?	13µM*	1	-2%	-5
O=c1[nH]nc(Sc2ccccc2)c(=S)[nH]1	·	·	·	·	96%	·
CCc1cccc2c(=O)c(C(=O)NCCN3CCOCC3)c[nH]c12	10µM*	-5%	11%	-2	7%	3
O=C(Cc1noc2ccccc12)NNC(=S)Nc1ccccc1	-3%	19%	22%	-7	54%	-2
O=C(COC(=O)c1ccc(S(=O)(=O)N2CCCCC2)cc1)NCc1ccc(F)cc1	13%	?	9%	·	-7%	·
C=C1CCN(C(CC(C)C)C(=O)Nc2ccc(OC)cc2)S(=O)(=O)c2ccccc21 (centres undefined)	·	·	·	19	·	5
COc1ccc(-n2nnnc2SC(C)C(N)=O)cc1 (centres undefined)	16%	1%	12µM*	40	-4%	6
COc1ccc(OC)c(N(CC(=O)NCC2CCCO2)S(=O)(=O)c2ccccc2)c1 (centres undefined)	18%	7%	-9%	-5	1%	-7
O=C(COC(=O)c1ccccc1NCCO)NCCC1=CCCCC1	-9%	?	1%	·	9%	·
O=C(NN=C1CCCC1)c1cccc(Br)c1	-8%	7%	15%	87*	50%	26*
